Assays:
Assay in all cases: log2 ratio of Biotin-Ahx-Ub-VS probe labelling (fragment/DMSO); higher = less target engagement (more negative = stronger competition), active = hit call of the paper (q ≤ 0.05, log2 ratio ≤ -1)
Settings in all cases: compound concentration: 200 uM; treatment time: 3 h
USP19 = biological target: T1, USP19 (UniProt O94966)
T1 sequence (whole entry): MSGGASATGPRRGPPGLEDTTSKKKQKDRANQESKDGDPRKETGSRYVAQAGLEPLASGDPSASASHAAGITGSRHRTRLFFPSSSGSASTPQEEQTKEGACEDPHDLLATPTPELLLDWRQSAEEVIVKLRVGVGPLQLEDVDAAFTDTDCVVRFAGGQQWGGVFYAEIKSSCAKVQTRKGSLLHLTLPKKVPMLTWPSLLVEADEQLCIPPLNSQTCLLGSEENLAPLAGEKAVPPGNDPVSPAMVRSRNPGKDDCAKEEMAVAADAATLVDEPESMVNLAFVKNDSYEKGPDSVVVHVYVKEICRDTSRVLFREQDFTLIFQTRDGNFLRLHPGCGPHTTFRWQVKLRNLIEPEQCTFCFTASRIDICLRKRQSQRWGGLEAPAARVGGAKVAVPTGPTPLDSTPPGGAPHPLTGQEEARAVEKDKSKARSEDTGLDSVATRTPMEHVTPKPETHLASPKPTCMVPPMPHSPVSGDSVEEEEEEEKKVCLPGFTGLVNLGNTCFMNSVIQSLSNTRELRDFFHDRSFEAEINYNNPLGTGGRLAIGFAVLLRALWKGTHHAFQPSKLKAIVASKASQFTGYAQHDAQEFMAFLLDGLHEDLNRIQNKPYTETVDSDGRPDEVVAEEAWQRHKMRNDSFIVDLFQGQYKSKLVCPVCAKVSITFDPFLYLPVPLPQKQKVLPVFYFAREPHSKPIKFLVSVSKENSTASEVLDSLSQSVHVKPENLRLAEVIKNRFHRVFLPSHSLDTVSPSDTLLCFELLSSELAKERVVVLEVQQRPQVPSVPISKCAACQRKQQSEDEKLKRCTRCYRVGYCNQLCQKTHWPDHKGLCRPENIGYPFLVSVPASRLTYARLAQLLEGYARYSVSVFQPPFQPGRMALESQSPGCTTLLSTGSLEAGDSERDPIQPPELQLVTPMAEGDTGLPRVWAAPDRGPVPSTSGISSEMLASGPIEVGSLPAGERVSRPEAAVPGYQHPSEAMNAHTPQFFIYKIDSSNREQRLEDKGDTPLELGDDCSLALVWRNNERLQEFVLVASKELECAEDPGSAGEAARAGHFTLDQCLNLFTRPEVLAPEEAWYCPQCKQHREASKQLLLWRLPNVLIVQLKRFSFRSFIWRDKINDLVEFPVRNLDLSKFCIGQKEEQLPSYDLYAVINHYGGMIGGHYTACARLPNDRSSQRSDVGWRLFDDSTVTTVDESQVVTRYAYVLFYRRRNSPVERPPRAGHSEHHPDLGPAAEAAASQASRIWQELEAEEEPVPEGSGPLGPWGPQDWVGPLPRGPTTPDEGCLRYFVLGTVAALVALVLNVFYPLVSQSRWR
In short: (§1)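 HEK293T lysate, 495 µg per sample in Tris/CHAPS/IGEPAL buffer with protease inhibitors, was treated in triplicate with fragment at 200 µM or vehicle for 3 h and then with Biotin-Ahx-Ub-VS at 0.5 µM final for 1 h. Labelled DUBs were NeutrAvidin-enriched, digested with LysC and trypsin, and run by diaPASEF LC-MS/MS. Spectronaut label-free quantities were global-median-normalised, and values are average log2 fragment/vehicle ratios by unpaired t-test on proteins with ≥2 unique peptides.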

USP24 = USP24 (UniProt Q9UPU5)
In short: as §1

USP25 = biological target: T2, USP25 (UniProt Q9UHP3)
T2 sequence (whole entry): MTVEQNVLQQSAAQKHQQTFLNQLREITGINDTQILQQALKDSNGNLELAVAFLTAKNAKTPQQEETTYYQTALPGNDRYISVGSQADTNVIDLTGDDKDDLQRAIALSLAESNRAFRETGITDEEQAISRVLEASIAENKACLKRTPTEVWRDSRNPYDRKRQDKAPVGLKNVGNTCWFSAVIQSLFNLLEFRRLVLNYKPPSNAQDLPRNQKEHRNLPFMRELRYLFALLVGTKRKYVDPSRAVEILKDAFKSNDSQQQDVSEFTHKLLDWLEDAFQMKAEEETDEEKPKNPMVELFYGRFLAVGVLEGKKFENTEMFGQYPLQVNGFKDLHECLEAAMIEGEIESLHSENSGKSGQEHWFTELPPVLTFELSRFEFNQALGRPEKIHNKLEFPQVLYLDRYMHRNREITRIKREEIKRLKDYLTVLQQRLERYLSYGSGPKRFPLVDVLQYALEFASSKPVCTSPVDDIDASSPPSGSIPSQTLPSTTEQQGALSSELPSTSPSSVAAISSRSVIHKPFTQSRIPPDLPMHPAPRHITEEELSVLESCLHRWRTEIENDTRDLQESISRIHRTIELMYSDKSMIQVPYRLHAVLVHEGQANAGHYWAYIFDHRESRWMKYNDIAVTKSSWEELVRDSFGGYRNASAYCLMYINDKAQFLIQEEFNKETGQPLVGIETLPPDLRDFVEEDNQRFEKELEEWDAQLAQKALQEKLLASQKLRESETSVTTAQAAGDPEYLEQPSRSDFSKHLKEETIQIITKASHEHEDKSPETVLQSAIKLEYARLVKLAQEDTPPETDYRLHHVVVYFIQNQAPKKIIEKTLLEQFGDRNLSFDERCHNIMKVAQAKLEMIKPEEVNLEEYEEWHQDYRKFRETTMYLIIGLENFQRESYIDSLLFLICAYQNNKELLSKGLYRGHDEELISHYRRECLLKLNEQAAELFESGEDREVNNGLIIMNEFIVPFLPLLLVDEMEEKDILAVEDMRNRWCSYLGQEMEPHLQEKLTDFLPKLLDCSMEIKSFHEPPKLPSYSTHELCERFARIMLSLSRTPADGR
In short: as §1

USP28 = biological target: T3, USP28 (UniProt Q96RU2)
T3 sequence (whole entry): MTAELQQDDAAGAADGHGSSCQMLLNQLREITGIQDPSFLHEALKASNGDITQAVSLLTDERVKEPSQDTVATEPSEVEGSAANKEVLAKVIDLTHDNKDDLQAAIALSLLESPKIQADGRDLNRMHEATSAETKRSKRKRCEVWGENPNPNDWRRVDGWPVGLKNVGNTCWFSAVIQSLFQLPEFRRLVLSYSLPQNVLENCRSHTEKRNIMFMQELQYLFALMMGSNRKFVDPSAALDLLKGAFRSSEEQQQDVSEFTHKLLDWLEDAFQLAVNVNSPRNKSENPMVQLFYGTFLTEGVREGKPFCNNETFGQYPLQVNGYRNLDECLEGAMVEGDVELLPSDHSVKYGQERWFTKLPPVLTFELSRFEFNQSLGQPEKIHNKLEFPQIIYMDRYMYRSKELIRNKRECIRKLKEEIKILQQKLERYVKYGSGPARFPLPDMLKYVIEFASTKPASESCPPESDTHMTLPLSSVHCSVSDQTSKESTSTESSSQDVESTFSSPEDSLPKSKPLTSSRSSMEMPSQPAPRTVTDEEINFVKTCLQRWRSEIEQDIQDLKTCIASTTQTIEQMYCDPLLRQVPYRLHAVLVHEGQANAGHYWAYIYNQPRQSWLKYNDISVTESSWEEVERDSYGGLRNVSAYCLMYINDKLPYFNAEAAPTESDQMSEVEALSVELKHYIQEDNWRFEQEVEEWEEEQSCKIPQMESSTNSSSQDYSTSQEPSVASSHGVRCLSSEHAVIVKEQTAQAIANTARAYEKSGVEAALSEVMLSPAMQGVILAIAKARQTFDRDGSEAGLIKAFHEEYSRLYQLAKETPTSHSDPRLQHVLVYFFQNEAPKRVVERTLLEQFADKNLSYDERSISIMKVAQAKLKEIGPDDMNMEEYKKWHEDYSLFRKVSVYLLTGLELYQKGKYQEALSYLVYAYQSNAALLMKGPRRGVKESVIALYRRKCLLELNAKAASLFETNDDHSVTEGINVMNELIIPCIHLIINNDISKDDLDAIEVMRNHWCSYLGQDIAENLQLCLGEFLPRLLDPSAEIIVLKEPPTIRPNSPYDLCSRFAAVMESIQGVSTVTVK
In short: as §1

Measured: log2 ratio of Biotin-Ahx-Ub-VS probe labelling

USP24, sequence (Q9UPU5 whole entry): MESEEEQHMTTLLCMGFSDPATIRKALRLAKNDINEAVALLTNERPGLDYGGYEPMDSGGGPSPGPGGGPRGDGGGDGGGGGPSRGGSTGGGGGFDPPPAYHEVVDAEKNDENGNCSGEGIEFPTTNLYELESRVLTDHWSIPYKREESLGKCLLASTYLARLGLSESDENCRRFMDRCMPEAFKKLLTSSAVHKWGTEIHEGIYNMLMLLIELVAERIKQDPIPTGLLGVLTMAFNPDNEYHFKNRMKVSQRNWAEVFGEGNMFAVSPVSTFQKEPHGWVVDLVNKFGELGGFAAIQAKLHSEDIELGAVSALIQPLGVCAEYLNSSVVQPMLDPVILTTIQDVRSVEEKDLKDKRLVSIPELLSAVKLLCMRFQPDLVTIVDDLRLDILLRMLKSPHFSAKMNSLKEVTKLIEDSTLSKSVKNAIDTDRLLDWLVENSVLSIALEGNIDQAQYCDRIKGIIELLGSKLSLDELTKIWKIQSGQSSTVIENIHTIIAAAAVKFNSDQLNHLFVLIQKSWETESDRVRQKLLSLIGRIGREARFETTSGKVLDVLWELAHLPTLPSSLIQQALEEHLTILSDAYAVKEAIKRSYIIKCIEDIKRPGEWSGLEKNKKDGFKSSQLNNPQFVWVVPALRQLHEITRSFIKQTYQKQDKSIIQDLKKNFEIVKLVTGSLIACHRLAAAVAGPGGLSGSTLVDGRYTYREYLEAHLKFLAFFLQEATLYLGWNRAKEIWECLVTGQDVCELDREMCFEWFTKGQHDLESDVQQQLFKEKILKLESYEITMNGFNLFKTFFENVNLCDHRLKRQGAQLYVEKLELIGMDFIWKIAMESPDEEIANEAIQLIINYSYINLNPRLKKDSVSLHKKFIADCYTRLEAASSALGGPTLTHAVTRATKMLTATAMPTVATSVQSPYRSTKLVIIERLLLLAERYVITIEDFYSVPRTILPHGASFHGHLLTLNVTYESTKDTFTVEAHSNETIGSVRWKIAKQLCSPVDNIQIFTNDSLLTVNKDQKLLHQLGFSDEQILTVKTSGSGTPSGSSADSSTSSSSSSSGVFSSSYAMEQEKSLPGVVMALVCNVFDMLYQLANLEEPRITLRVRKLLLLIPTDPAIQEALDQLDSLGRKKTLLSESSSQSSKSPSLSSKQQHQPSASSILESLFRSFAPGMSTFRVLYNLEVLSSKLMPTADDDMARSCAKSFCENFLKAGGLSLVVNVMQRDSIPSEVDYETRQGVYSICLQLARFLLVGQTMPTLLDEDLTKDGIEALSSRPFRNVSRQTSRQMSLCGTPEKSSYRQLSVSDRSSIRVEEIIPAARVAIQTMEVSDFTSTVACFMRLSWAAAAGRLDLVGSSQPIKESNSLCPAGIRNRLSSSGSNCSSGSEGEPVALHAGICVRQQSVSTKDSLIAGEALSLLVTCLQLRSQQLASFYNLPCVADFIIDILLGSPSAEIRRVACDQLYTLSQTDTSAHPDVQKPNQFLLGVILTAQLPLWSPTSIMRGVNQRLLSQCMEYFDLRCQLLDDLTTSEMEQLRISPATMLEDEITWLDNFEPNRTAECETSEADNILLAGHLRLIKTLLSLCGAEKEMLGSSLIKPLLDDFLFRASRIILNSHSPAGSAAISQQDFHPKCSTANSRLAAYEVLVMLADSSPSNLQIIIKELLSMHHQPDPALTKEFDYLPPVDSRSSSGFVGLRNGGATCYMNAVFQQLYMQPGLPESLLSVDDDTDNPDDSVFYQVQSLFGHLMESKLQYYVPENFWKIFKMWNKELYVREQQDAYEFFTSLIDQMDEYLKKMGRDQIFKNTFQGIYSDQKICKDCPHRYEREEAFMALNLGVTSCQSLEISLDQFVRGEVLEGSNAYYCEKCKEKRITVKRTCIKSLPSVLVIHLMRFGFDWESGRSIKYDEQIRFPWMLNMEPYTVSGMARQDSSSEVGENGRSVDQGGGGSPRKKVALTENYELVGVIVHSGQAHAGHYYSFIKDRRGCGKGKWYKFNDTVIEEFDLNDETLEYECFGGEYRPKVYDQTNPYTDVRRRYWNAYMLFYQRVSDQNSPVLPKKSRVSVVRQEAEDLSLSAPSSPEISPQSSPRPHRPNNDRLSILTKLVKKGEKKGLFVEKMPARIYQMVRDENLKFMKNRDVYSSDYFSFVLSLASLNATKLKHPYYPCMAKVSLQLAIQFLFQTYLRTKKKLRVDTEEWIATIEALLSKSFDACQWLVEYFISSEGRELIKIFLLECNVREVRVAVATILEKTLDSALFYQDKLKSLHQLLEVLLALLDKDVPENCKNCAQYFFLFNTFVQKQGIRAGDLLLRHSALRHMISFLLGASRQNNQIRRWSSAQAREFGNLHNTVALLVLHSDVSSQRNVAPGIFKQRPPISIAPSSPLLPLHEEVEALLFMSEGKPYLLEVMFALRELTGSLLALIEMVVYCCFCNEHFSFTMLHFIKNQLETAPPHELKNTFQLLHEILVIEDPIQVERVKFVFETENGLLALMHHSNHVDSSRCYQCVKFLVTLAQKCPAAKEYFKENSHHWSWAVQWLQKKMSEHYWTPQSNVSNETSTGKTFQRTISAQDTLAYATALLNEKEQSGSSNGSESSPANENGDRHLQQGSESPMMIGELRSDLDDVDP

CCN(Cc1ccc(C#N)cc1F)C(=O)CCl
inactive: USP19 -0.28 | USP24 -0.741 | USP25 -0.659 | USP28 -0.624

From the supplement of paper PMC11732987, “Enantioselective OTUD7B fragment discovery through chemoproteomics screening and high-throughput optimisation” (Communications Chemistry, 2025)
